# Screen size: about 6,200 compounds; about 2,900 (47%) were called active. The set was probably picked from earlier hits. The list shows a part of the results. Unmarked numbers belong to inactive results. No stated cut-off is given here; in the data, active means inhibition above about 50%; inactive means the rest.
# Experiment: Mycobacterium tuberculosis growth inhibition, primary screen (AID 1259343)
# Settings: inhibition: at 10 µM, hits give high values; outcome: 10 uM
row,Structure (SMILES),inhibition
1,Cc1ccc(C2CC2C(=O)NS(=O)(=O)c2ccc(F)cc2)s1 (stereo not given),-6%
2,O=C(CN(Cc1ccccc1)C(=O)c1ccc(Cl)c(Cl)c1)Nc1cc(-c2ccccc2)nn1-c1ccc(F)cc1,-13.3%
3,CC(C)C(=O)NC(=S)Nc1nc2ccc(Cl)cc2s1,13.7%
4,FC(F)Oc1ccc(C2C=C(c3ccccc3)Nc3nnnn32)cc1 (stereo not given),-55.4%
5,Cc1ccc(-n2ncc3c(C4CC4)nn(C)c(=O)c32)cc1C,47.4%
6,O=Cc1ccc(-c2ccc(Cl)cc2Cl)[nH]1,91.2% (active)
7,CC(=NNC(N)=S)c1ccc2c(c1)OCCO2,69% (active)
8,Cc1ccc(Cl)cc1N1CCN(Cc2nc(C3CC3)no2)CC1,-5.02%
9,CN(Cc1cnccn1)c1ccc(-c2nc(-c3cccc(Cl)c3)no2)cn1,80.1% (active)
10,CSc1nc(N)nc(SCc2ccc(F)cc2)c1C#N,53.4% (active)
11,CNC(=O)c1ccc(OCc2cccc(F)c2)cc1,78.6% (active)
12,CC(C)(C)C(=O)Nc1nc(CC23CC4CC(CC(C4)C2)C3)cs1,38%
13,N#Cc1cc(F)c(NCc2ccc(F)cc2)c(F)c1,69.3% (active)
14,CN(Cc1cc(-c2ccncc2)no1)Cc1cc2ccccc2o1,23.3%
15,CC1CN=C(Nc2ccc(C(C)C)cc2)S1 (stereo not given),6.24%
16,CC1Cc2cc(-c3cc(CC(=O)NCc4ccco4)no3)ccc2O1 (stereo not given),92.3% (active)
17,NC1=NC(c2cccc(Cl)c2)n2c(nc3ccccc32)N1 (stereo not given),56.7% (active)
18,Cc1nc(C(F)(F)F)ccc1C(=O)NC1CC2CC1C1CCCC21 (stereo not given),32.9%
19,C1=C(CCNc2ncnc3sc4c(c23)CCC4)CCCC1,97% (active)
20,CCc1ccc(-c2nc(SC3CCCCC3=O)n[nH]2)cc1 (stereo not given),57.1% (active)
21,CC(C)(C)C1CCC(=NNc2ccc([N+](=O)[O-])cc2)CC1 (stereo not given),-18.8%
22,CC1(c2ccco2)NC(=S)N(c2ccccc2)N1 (stereo not given),76.4% (active)
23,Clc1ccc2c(c1)C(N1CCNCC1)=Nc1ccccc1O2,81.5% (active)
24,O=S(=O)(Nc1nc2ccccc2nc1Nc1ccccc1)c1ccc(Br)s1,80.6% (active)
25,Cc1cnc(C)c(Nc2nc(C(N)Cc3ccc(C(F)(F)F)cc3)cs2)n1 (stereo not given),81.1% (active)

row,Structure (SMILES),inhibition
1,O=S(=O)(Nc1c(F)cccc1F)c1c(Cl)cccc1Cl,78.8% (active)
2,Cc1cc(Br)ccc1NCc1ccc(C#N)cc1,35.3%
3,Cc1c(-c2ccccc2)[nH]c2c(CNc3nccc(N)n3)cc(Cl)cc12,25.5%
4,COc1ccc(N2COc3cc4c(cc3C2)OCO4)cc1,87.2% (active)
5,O=[N+]([O-])c1ccccc1NCCNc1cccc2ccccc12,26%
6,OCCN(C=NC1=NN(c2cccc(C(F)(F)F)c2)CC1)CCO,83.2% (active)
7,Cc1ccccc1CNc1cccc([N+](=O)[O-])c1,35.8%
8,CN(CCC#N)c1ccc(C=NNC(N)=S)cc1,29.2%
9,Cc1nc(C)c(CN2CCCC(C(=O)Nc3ccc(-c4cccc(F)c4)cc3)C2)nc1C (stereo not given),90.5% (active)
10,Cn1c(=O)cc2c3c(cccc31)C(=O)c1ccccc1-2,11.1%
11,Cc1nn2c(NCCOCCO)cc(C(C)(C)C)nc2c1-c1ccccc1Cl,19.6%
12,N#Cc1cccc(COC(=O)CC(NC(N)=O)c2cccs2)c1 (stereo not given),-9.57%
13,Cc1cccc(CNC(=O)c2ccc(-c3ccc(Oc4ccccc4)cc3)s2)c1,82.4% (active)
14,CC(C)N(C(=O)CCl)c1ccccc1,100% (active)
15,Cc1ccc(-c2nnc(SCC(=O)NC(C)C(C)C)o2)cc1 (stereo not given),87.3% (active)
16,CC(C)(C)C1CCc2sc(C(=O)O)cc2C1 (stereo not given),-46.9%
17,Nc1cccc2c(Oc3ccc([N+](=O)[O-])cc3)cccc12,68.4% (active)
18,C=CCN(C(=O)c1cccc(OC)c1)c1nc2ccccc2s1,-37.8%
19,Cc1cc(C)nc(Nc2nc(C(N)Cc3ccc(Cl)cc3)cs2)n1 (stereo not given),73.2% (active)
20,Cc1cc(C)c2nc(N3CCNCC3)sc2c1,97.1% (active)
21,Cc1ccc(Cl)c(OCCCOc2cccc3cccnc23)c1,71.6% (active)
22,CCc1nc(C)c(-c2nc(CCc3ccccc3)no2)s1,49.3%
23,COc1ccccc1Nc1nnc(SCC(=O)c2ccc(O)c(O)c2)s1,83.9% (active)
24,O=C(CCCn1c(=O)oc2ccccc21)Nc1cccc(-c2ccsc2)c1,34.8%
25,CCOc1ccc(NC(=O)c2cncc(Br)c2)cc1F,44.8%

row,Structure (SMILES),inhibition
1,CC(C)(C)c1csc(NC(=O)c2ccc(Cl)s2)n1,-24%
2,CCCCCOc1cc(C)ccc1S(=O)(=O)N1CCCC1,41.6%
3,CCCC(C)NC(=O)Cn1cnc2cc(F)ccc2c1=O (stereo not given),86.9% (active)
4,CCc1ccc(C2=CC(c3ccc(Br)cc3)n3nnnc3N2)cc1 (stereo not given),76.2% (active)
5,CCNC(=O)c1ccc([N+](=O)[O-])o1,15.7%
6,N#CC1(C(=O)Nc2nc(-c3cccc(C(F)(F)F)c3)cs2)CCCC1,55.5% (active)
7,C=CCN(CC=C)C(=O)CSc1nc(N)cc(=O)[nH]1,-27.6%
8,CC(NS(=O)(=O)c1ccc(Cl)c(C(F)(F)F)c1)C1CC2CCC1C2 (stereo not given),inactive
9,CC(C)c1nc2c(c(=O)c3ccccc3n2C)c(=O)n1-c1ccccc1,-10.5%
10,Cc1cccc(C2CC(C(=O)N(C)Cc3ccco3)CN(Cc3cccc(F)c3)C2)c1 (stereo not given),54.6% (active)
11,COC(=O)CCc1c(C)nn(-c2nc(C)cc(=O)[nH]2)c1C,43.3%
12,O=C(CN1CCCc2cc(F)ccc21)NCc1ccco1,44%
13,O=C(NCCc1cc(Cl)cc(Cl)c1)c1ccc2c(c1)COCO2,25.3%
14,O=C(/C=C/c1cccc([N+](=O)[O-])c1)n1cnc2ccccc21,96.9% (active)
15,Cc1nn(C)c(Cl)c1CNc1ccccc1,5.19%
16,CC(C)(C)CC(C)(C)NC(=O)c1ccc(C#N)cc1,-11.6%
17,Cc1ccc(C)c(Nc2nc(-c3ccc([N+](=O)[O-])cc3)cs2)c1,15.3%
18,Oc1c(C(c2ccc(C(F)(F)F)cc2)N2CCOCC2)ccc2cccnc12 (stereo not given),104% (active)
19,COc1cccc(Oc2cncnc2-c2ccc(OC)cc2O)c1,76.5% (active)
20,CONC(=O)c1oc2c(ccc3ccccc32)c1C,21.5%
21,CCOC(=O)c1nn(-c2ccc(C)cc2)c(=O)c2c(N)scc12,60.8% (active)
22,Cc1ccc(CNC(=O)c2c[nH]c3c(c(C)nn3-c3ccccc3)c2=O)cc1,49.8%
23,FC(F)(F)c1nnc2n1Nc1nc3ccccc3nc1S2,100% (active)
24,Cn1c(=S)[nH]c2scc(-c3cccs3)c2c1=O,-21.9%
25,Clc1ccc(CCCc2nc3ccc(Cl)cc3[nH]2)c(Cl)c1,99.6% (active)

row,Structure (SMILES),inhibition
1,O=C(NCCc1cccc(Cl)c1)N1CCc2ccccc2C1,83.4% (active)
2,NC(=NS(=O)(=O)c1ccc(Cl)cc1)c1ccc(Cl)cc1,15.6%
3,CCc1ccc(NC(=O)C(C)n2cc(C(F)(F)F)ccc2=O)cc1 (stereo not given),49.6%
4,O=C(O)c1sc(Cl)cc1/C=C\c1ccccc1,4.33%
5,Oc1ccc2ccccc2c1C=NNc1nnc(-c2ncc[nH]2)c2ccccc12,99% (active)
6,O=S(=O)(Nc1ccc(OC(F)F)c(Cl)c1)c1ccc(F)c(Cl)c1,-3.78%
7,N#Cc1c(Cl)c(Cl)c(Cl)c(C#N)c1Cl,102% (active)
8,O=C(O)c1cc(-c2ccccc2F)nc2cc(-c3ccccc3)nn12,71.8% (active)
9,Cn1ccnc1Sc1nc(-c2ccccn2)nc2scc(-c3ccccc3)c12,77.2% (active)
10,O=[N+]([O-])c1ncc[nH]1,43.1%
11,CCN(CC)CCNc1nc(C23CC4CC(CC(C4)C2)C3)cs1,55.4% (active)
12,CCCc1cc(=O)[nH]c(-n2nc(C)cc2NC(=O)c2cc(OC)c(OC)c(OC)c2)n1,100% (active)
13,Cc1cccc(OC2CN(c3nc(-c4ccccn4)nc4c3CCNC4)C2)c1,26.7%
14,CC(=O)Nc1ccc(OCc2cccc(C(F)(F)F)c2)cc1,57.6% (active)
15,C1=C(CCNc2nncc(-c3ccccc3)n2)CCCC1,61.1% (active)
16,COc1cccc(OCCN2CCN(c3ncnc4c3cnn4-c3ccccc3)CC2)c1,64% (active)
17,Cc1cc(/C=N\O)c(C)n1-c1ccc(-c2ccccc2)cc1,79.1% (active)
18,Brc1ccccc1C=Nc1ccc2c(c1)OCO2,94.3% (active)
19,CCC(CC)C(NC[c-]1[c-][c-][c-][c-]1)c1ccccc1.[Fe].[c-]1[c-][c-][cH-][c-]1 (stereo not given),36.6%
20,CN(Cc1ccc(F)cc1)c1ccc(-c2nc(C3CC3)no2)cn1,27.2%
21,CC(C)CCOc1ncnc2c1sc1nc3c(cc12)COC(C)(C)C3,63.6% (active)
22,Cc1cc(Br)cc(Cl)c1NC(=O)C1(C)CC1(Cl)Cl (stereo not given),-15.4%
23,O=c1[nH]c(CN2CCN(c3cc(=O)n4ccccc4n3)CC2)nc2ccccc12,68.5% (active)
24,O=[N+]([O-])c1ccc(CON=Cc2ccc(Cl)cc2Cl)cc1,-5.39%
25,Fc1ccccc1NC(=S)NCC1COc2ccccc2O1 (stereo not given),11.1%

# Source: PubChem BioAssay AID1259343 (VanderVen Lab, College of Veterinary Medicine, Cornell …, 2017)
